# NR3A LBD binder: modulators (binders) of human NR3A ligand-binding domain; NR3A LBD differential scanning fluorimetry, Tm shift; 0% = protein alone, 100% = glycine-bound protein; Tm shift relative to glycine control, % at 25 µM; 340,000 compounds, 2.5% hits; AID 1259313;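 active = melting temperature shift of at least 10% of the positive control shift, at one fixed dose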
# ADAM17 inh: inhibitors of human ADAM17 | P78536 | recombinant ADAM17, EDANS/DABCYL FRET peptide cleavage | inhibition, % at 6.95 µM | 370,000 compounds, 0.83% hits | AID 720648;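 active = inhibition above the mean of compounds lying between control limits plus 3 SD, set per campaign, cut at about 8.5% in these data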;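 also: 0% = DMSO-only wells as the low control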
# sPLA2-III inh: Blocks human group III sPLA2 activity. Q9NZ20. QFRET BODIPY PC-A2 liposome hydrolysis, fluorescence. inhibition, % at 12.2 µM. 370,000 compounds, 0.56% hits;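 active = inhibition above mean plus 3 SD of compounds lying within the high and low control bounds, cut at about 19% in these data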;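 also: 0% = median of test compound wells and 100% = no enzyme DMSO wells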
# ADAM10 inh: inhibits human ADAM10. O14672. inhibition, % at 7 µM. recombinant ADAM10, EDANS/DABCYL FRET peptide cleavage, 3 h. 370,000 compounds, 0.62% hits;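 active = inhibition above a per-campaign cutoff equal to the mean of compounds falling between control-based bounds plus 3 SD, cut at about 20% in these data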;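 also: 0% = DMSO wells while the 100% control is not disclosed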
# Target sequence (O14672 214-748 limits assumed): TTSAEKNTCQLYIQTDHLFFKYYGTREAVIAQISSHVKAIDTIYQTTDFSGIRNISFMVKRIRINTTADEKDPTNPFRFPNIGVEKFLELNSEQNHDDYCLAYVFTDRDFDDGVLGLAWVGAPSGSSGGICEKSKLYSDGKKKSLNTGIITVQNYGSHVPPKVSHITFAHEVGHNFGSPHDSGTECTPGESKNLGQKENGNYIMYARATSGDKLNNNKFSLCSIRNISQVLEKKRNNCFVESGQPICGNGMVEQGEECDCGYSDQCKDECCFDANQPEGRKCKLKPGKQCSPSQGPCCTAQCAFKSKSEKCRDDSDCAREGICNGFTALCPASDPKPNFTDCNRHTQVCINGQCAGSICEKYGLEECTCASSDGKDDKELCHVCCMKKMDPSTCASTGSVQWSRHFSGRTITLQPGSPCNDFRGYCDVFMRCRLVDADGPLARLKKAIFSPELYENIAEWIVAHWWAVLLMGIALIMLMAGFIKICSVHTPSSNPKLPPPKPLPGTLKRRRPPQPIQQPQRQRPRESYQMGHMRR
# FAS TE block: FAS thioesterase (human) inhibition. recombinant FAS-TE, OMFH fluorogenic substrate, fluorescence endpoint. 360,000 compounds, 0.67% hits. AID 602261. inhibition, % at 15 µM. P49327;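 active = compounds whose normalised, plate-corrected inhibition of enzyme fluorescence in the single-dose primary screen is 50% or more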;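 also: 0% = DMSO with enzyme and 100% = substrate without enzyme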
# ADAM10 confirm: confirmation of inhibitors of human ADAM10; ADAM10 QFRET peptide cleavage, EDANS fluorescence; 2,100 compounds, 1% hits; inhibition, % at 6.95 µM; AID 743208; shares compounds with ADAM10 inh;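 active = inhibition above about 20% chosen separately for each screening run, limit read from the data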;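 also: 0% = DMSO wells and 100% = marimastat wells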
# ADAM17 ctr: counter-screen for ADAM10 exosite inhibitors: inhibitors of human ADAM17; inhibition, % at 6.95 µM; shares compounds with ADAM10 inh; ADAM17 QFRET peptide cleavage, EDANS fluorescence; 2,100 compounds, 0.5% hits;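 active = mean triplicate inhibition above the solvent-only control wells' mean plus 3 SD, cut at about 12% in these data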;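 also: 0% = DMSO wells and 100% = marimastat wells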
# ADAM10 ctr: ADAM10 inhibition, counter-screen for ADAM17 exosite hits; recombinant ADAM10, EDANS/DABCYL FRET peptide cleavage, 3 h; shares compounds with ADAM17 inh; 2,900 compounds, 47% hits; inhibition, % at 6.95 µM;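 active = mean inhibition over the triplicate runs exceeds the activity threshold set in the earlier primary screen, cut at about 20% in these data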;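 also: 0% = DMSO wells and 100% = marimastat wells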
# ADAM17 confirm: confirmation of inhibitors of human ADAM17 | 2,900 compounds, 65% hits | recombinant ADAM17, EDANS/DABCYL QFRET peptide cleavage | AID 743257 | shares compounds with ADAM17 inh | inhibition, % at 6.95 µM;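 active = mean inhibition across replicates above the hit cutoff set in the primary screen, cut at about 8.5% in these data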;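 also: 0% = DMSO wells and 100% = marimastat wells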
# The depositor's hits bear a star; / = no result given. This is a sample that favours compounds with a hit; in the whole collection about 4.3% have one here.
SMILES,NR3A LBD binder,ADAM17 inh,sPLA2-III inh,ADAM10 inh,FAS TE block,ADAM10 confirm,ADAM17 ctr,ADAM10 ctr,ADAM17 confirm
Cc1ccc([N+](=O)[O-])c(OCCCN2CCC(Cc3ccccc3)CC2)c1,-1,2,-6,1,15,/,/,/,/
COC(=O)[C@@]12CCCCC=C1N(CCc1ccc(Cl)cc1)C(=O)[C@H]2CC(=O)NCc1ccc(C)o1,/,-3,-14,3,/,/,/,/,/
CCC/C=C/c1ccc(CN2C(CC(C)C)C(=O)N(Cc3cn(CCC4OCCO4)nn3)CCS2(=O)=O)cc1 (configuration not stated),/,7,-23,15,17,/,/,/,/
COC(=O)[C@]12C[C@H](CC(=O)NCCC(C)C)C(=O)N(Cc3ccccc3)C1=C[C@H](C(C)(C)C)O[C@@H]2C,/,0,1,9,/,/,/,/,/
C/C(=N\N=C(/N)SC1CC(=O)N(c2ccc(Br)cc2)C1=O)c1cccs1 (configuration not stated),12*,12*,-53,24*,24,5,2,20,20*
CNC(=S)N(CCc1c(C)[nH]c2ccc(C)cc12)Cc1cccs1,1,9.8*,-55,22*,20,2,2,16,10*
C#CCN(C[C@@H]1[C@@H](OC(=O)NCc2ccc(OC)c(OC)c2)[C@@H](OC(=O)NCc2ccc(OC)c(OC)c2)CN(C(=O)OC(C)C)N1C(=O)OC(C)C)S(=O)(=O)c1ccc(C)cc1,/,11*,-13,27*,20,4,1,43*,22*
Cc1ccccc1C(=O)NC1CCCCN(Cc2cccc(Cl)c2)C1=O (configuration not stated),/,-6,2,-2,/,/,/,/,/
CC1(C(=O)Nc2ccc3c(c2)OCO3)Cc2c(-c3cccc(C(F)(F)F)c3)ccnc2O1 (configuration not stated),/,10*,-2,21*,26,7,3,24*,13*
O=C(C(=Cc1ccc(F)cc1)c1ccccc1)c1ccc(O)cc1,0,9.6*,-39,24*,18,4,1,27*,11*
Cc1ccc(S(=O)(=O)N(C)c2ccc(C(=O)Nc3cccc(C)n3)cc2)cc1,0,15*,-23,20*,15,1,0,10,8
Nc1ccn([C@@H]2O[C@H](C(=O)N3CCN(C(=O)N4CCCCC4)CC3)[C@@H](O)[C@H]2O)c(=O)n1,/,-1,9,-11,/,/,/,/,/
Cc1ccc(NC(=O)c2nc[nH]c2C(=O)N[C@H](C)c2ccccc2)cc1,0,13*,-14,20*,28,5,2,20*,11*
CC(=O)Oc1ccc(-c2csc(Nc3ccc(S(N)(=O)=O)cc3)n2)cc1,3,-4,-25,1,6,/,/,/,/
Cc1cc(-c2n[nH]c(=S)n2/N=C/c2ccccc2[N+](=O)[O-])n[nH]1,2,11*,19,21*,-8,-1,0,0,4
O=C(Nc1ccccc1)c1cc(C2CCCCN2S(=O)(=O)Cc2cccc(C(F)(F)F)c2)on1 (configuration not stated),/,17*,-4,30*,16,2,1,26*,11*
O=C(NCC(F)(F)F)c1cc2c(c(-c3cccc(-c4ccccc4F)c3)n1)[C@@H](CCO)N(C(=O)CC1CC1)C2,/,10*,-19,20*,15,2,0,13,11*
CCCCCCCCSc1n[nH]c(N)n1,-2,2,-7,6,-13,/,/,/,/
O=C(CCNS(=O)(=O)c1ccccc1)NCCCSc1ccccc1,4,-3,-11,-8,-2,/,/,/,/
CC(C)(C)OC(=O)[C@H](Cc1ccccc1)NC(=O)c1nc[nH]c1C(=O)NCc1ccccc1,-21,12*,-12,25*,18,8,2,31*,17*

# Compound activity as filed in PubChem BioAssay.
